Reference: PubChem BioAssay (NCATS)
Results filed as inconclusive are left out. The source made the active and inactive calls. Calls follow the shape of the dose curve; as a rule, active = well fitted cell-killing curve with a large enough effect; inconclusive = small, poorly fitted or top-dose-only effect; inactive = no such curve, though single readings can be large or run the other way.
Potency is read from the fitted curve at half-maximal effect.

Test: qHTS of pediatric cancer cell lines to identify multiple opportunities for drug repurposing: Primary screen for NB-EBc1 cells (AID 1347095);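 as to activity change, negative = cytotoxic: plate controls were DMSO neutral control for no effect and bortezomib for full effect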
Conditions: NB-EBc1 neuroblastoma viability, CellTiter-Glo luminescence, 48 h; series mostly up to 46 µM; activity change, negative = cytotoxic: at the top concentration
Outline: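 CRCs from 8- or 11-point titrations (lowest final 0.59 nM NPC, 0.78 nM MIPE). Cell viability: CellTiter-Glo after 48 h incubation, 15 min room-temperature development, luminescence imaging.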
With `Cc1nc(N)sc1-c1ccnc(Nc2ccc(N3CCOCC3)cc2)n1` the Potency was 23.5 µM (active).
With `O=C1c2ccccc2-[n+]2ccc3c([nH]c4ccccc43)c21` the Potency was 0.833 µM (active).
In the case of `C[C@H]1[C@H](NC(=O)C(=NOC(C)(C)C(=O)O)c2csc(N)n2)C(=O)N1S(=O)(=O)O`, the “activity change, negative = cytotoxic” value was 18.2% (inactive).
With `OC[C@@H](O)[C@H](O)[C@H](O)[C@@H](O)CO` the Potency was “inactive”.
With `C[N+](C)(C)CCCCCC[N+](C)(C)C` the “activity change, negative = cytotoxic” value was 19.5% (inactive).
In the case of `C[N+]1(C)[C@@H]2CC(OC(=O)[C@H](CO)c3ccccc3)C[C@H]1[C@H]1O[C@@H]12` (stereo partly specified), the “activity change, negative = cytotoxic” value was 6.1% (inactive).
For `CCOC(=O)O[C@]1(C(=O)OCCl)CC[C@@H]2[C@H]3CCC4=CC(=O)C=C[C@]4(C)[C@@H]3[C@@H](O)C[C@@]21C`, the “activity change, negative = cytotoxic” value was 29.8% (inactive).
For `O=C(O)Cc1cccc2ccccc12`, the Potency was “inactive”.
For `Cc1ccc(C(=O)Nc2cccc(C(F)(F)F)c2)cc1Nc1nc(-c2cccnc2)nc2c1cnn2C`, the Potency was 8.33 µM (active).
In the case of `NCCS`, the “activity change, negative = cytotoxic” value was 26.1% (inactive).
With `COc1ccc(-c2coc3cc(O)ccc3c2=O)cc1` the “activity change, negative = cytotoxic” value was 0.643% (inactive).
In the case of `CN(C)CCC(c1ccccc1)c1ccccn1` (stereo unspecified), the “activity change, negative = cytotoxic” value was 20.2% (inactive).
In the case of `COc1cc(O)c2c(c1)C(=O)c1cc(C)cc(O)c1C2=O`, the “activity change, negative = cytotoxic” value was -1.94% [at 16.1 µM] (inactive).
For `O=c1c(-c2ccc(O)cc2)coc2cc(O[C@@H]3O[C@H](CO)[C@H](O)[C@H](O)[C@H]3O)ccc12`, the “activity change, negative = cytotoxic” value was 5.68% (inactive).
For `C=C1C(=O)[C@@]23C(CC[C@@H]1[C@H]2O)[C@@]12CO[C@]3(O)[C@@H](O)[C@@H]1C(C)(C)CC[C@@H]2O` (stereo partly specified), the Potency was 2.09 µM (active).
With `CN[C@@H](C)C(=O)N[C@H]1CN(C(=O)CC(C)C)CC[C@H]2CC[C@@H](C(=O)NC(c3ccccc3)c3ccccc3)N2C1=O` the Potency was 2.96 µM (active).
